Screens: PubChem, several laboratories
Mtb BioA inh: M. tuberculosis BioA enzyme inhibitors, primary screen, biochemical, plate reader, single point, HTS; actives 0.096% (n = 360,000); inhibition, % at 9.99 µM; AID 602481, 2012; purified M. tuberculosis BioA enzyme; 7,8-diaminopelargonic acid synthase BioA (Mycobacterium tuberculosis); in the data active = inhibition above about 40%; inconclusive = no clear call, values can overlap the other calls
FadD28 FP inh: inhibitors of FadD28 bisubstrate probe binding, primary screen, biochemical, fluorescence polarization, single point. inhibition, % at 12.5 µM. actives 0.22% (n = 360,000); in the data active = inhibition above about 8.5%, passing the limit was not always enough; inconclusive = no clear call, values can overlap the other calls
Rv3671c inh: Rv3671c serine protease inhibitors, primary screen, biochemical, fluorescence polarization, M. tuberculosis H37Rv; actives 0.048% (n = 320,000); inhibition, % at 5.96 µM; P9WHR9; AID 2606, 2010; in the data active = inhibition above about 38%;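 also: extracellular domain of Rv3671c used as enzyme; 0% = enzyme with DMSO and 100% = no enzyme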
TcdB inh: TcdB glycohydrolase inhibitors, primary screen, biochemical, single point, plate reader | TcdB glycohydrolase enzymatic assay | inhibition, % at 9.99 µM | actives 0.24% (n = 350,000) | AID 652162, 2013; in the data active = inhibition above about 10%
RecA intein inh: Mtb RecA intein splicing inhibitors, primary screen, biochemical, fluorescence, HTS | inhibition, % (test concentration not listed) | cell-free RecA intein splicing | actives 0.75% (n = 290,000) | Protein RecA (Mycobacterium tuberculosis (strain ATCC 25618 / H37Rv)), P9WHJ3; in the data active = inhibition above about 30%; inconclusive = no clear call, values can overlap the other calls;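 also: 0% = vehicle wells and 100% = reference inhibitor control wells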
Mtb UGM inh: M. tuberculosis UGM enzyme inhibitors, primary screen, biochemical, fluorescence polarization, single point | UDP-galactopyranose mutase (Mycobacterium tuberculosis (strain ATCC 25618 / H37Rv)), … | purified UGM, fluorescence polarization probe displacement | inhibition, % at 10 µM | actives 0.06% (n = 320,000) | AID 504406, 2011; in the data active = inhibition above about 10%, passing the limit was not always enough; inconclusive = no clear call, values can overlap the other calls
* marks the source's active call; other numbers are inactive results; ? = inconclusive; · = no result given. A selection: hits, their analogues and other compounds. The true share with any hit is near 0.97%.

SMILES | Mtb BioA inh | FadD28 FP inh | Rv3671c inh | TcdB inh | RecA intein inh | Mtb UGM inh
CCOc1cc(/C=C2/C(=N)N3C(=NC2=O)SN=C3S(=O)(=O)C(C)C)ccc1OC(=O)c1ccco1 | 0 | -4 | -11 | 2 | 32* | -1
COc1ccc(S(=O)(=O)N2CCC3(CC2)CN(C(=O)c2cccnc2)[C@H](CO)c2c3c3ccc(OC)cc3n2C)cc1 | · | · | · | 1 | · | ·
CCOC(=O)c1c(CSC(=N)N)n(-c2ccc(Br)cc2)c2cc(Br)c(OC(C)=O)cc12 | · | -3 | · | · | · | ·
Nc1ccc(Nc2ccccc2)c(S(=O)(=O)O)c1 | 3 | 81* | 5 | -3 | 2 | -2
CCOC(=O)C1=C(CN2CCN(C(=O)c3ccco3)CC2)NC(=O)NC1c1ccc(OC(C)C)cc1 (stereo unspecified) | 44* | -1 | -5 | 2 | 1 | 3
COc1ccc(-c2ccc3c(c2)[C@@H]2[C@@H](CCN2C(=O)C2CC2)[C@H](CO)N3C)cc1 | -2 | · | · | 13* | · | ·
COc1ccc(NC(=O)N(C)C[C@@H]2OCCCC[C@@H](C)Oc3ccc(NS(=O)(=O)c4ccccc4)cc3C(=O)N([C@H](C)CO)C[C@H]2C)cc1 | -2 | · | · | 0 | · | ·
COc1cc(/C=C2/C(=N)N3C(=NC2=O)SN=C3S(=O)(=O)C(C)C)ccc1OC(=O)c1ccco1 | -1 | -2 | 0 | 1 | 23 | 1
CN(C)C(=O)[C@@H]1[C@@H](CO)[C@@H]2Cn3c(ccc(-c4ccccc4)c3=O)[C@@H]2N1Cc1ccccc1 | 19 | · | · | 1 | · | ·
O=C(O)c1cccc(N/N=C/c2ccc(OC(F)(F)F)cc2)c1 | 0 | ? | -3 | -3 | 1 | 1
O=c1[nH]c(-c2ccccc2)cs1 | 1 | -1 | 8 | 0 | 2 | 1
COc1ccc(NC(=O)N(C)C[C@@H]2Oc3ccc(NS(=O)(=O)c4ccc(Cl)cc4)cc3C(=O)N([C@@H](C)CO)C[C@@H]2C)cc1 | -3 | · | · | -8 | · | ·
O=C(Nc1ccc(C(F)(F)F)cc1)N1[C@@H]2CNC[C@H]1C2c1ccc(-c2ccc(F)cc2)cc1 (stereo partly specified) | · | · | · | 0 | · | ·
CCCC#Cc1cnc2c(c1)C(=O)N([C@H](C)CO)C[C@H](C)[C@@H](CN(C)C(=O)Nc1ccc(OC)cc1)O2 | -1 | · | · | 0 | · | ·
CC1(C)CC(=O)C2=C(C1)NC1=C(C(=O)c3ccccc31)C2c1cc([N+](=O)[O-])ccc1O (stereo unspecified) | · | 21* | 27 | 1 | 10 | -2
O=C1NC(=O)/C(=C/c2ccc(O)cc2)S1 | · | 0 | -3 | 27* | -2 | 3
Nc1ccc(OCCCc2c(N)nc(N)nc2N)cc1 | -1 | -3 | -1 | 12* | 0 | -2
O=C(CCSc1ccc(Cl)cc1)N1CCOCC1 | -1 | -2 | 0 | · | 0 | 1
CNC(=O)C[C@@H]1CC[C@H]2[C@H](COc3ccc(NS(=O)(=O)c4ccccc4C)cc3C(=O)N2C)O1 | 1 | · | · | 11* | · | ·
Cc1cc2c(c(=O)n1Cc1cccnc1)C(Cc1ccccc1)C(C#N)=C(N)O2 (stereo unspecified) | · | -2 | -8 | · | -4 | 1
O=C(O)c1cc(Br)ccc1NN=C1CCCCC1 | · | 12* | 9 | -1 | -7 | ·
O=C(O)C1CCC(CN(Cc2cccc(Br)c2)C(=S)Nc2ccccc2F)CC1 (stereo unspecified) | 2 | 0 | 7 | 12* | -7 | 0
CCOc1cc(NC(=S)NCC2CCCO2)c(OCC)cc1NC(=O)c1ccc(F)cc1 (stereo unspecified) | -1 | -3 | 7 | 19* | -4 | 0
Cc1ccc(NC(=O)CN2C(=O)S/C(=C\c3cc(C)n(-c4ccc(C(=O)O)cc4)c3C)C2=O)cc1 | 3 | 60* | -4 | -1 | -5 | -1
COc1ccc(NC(=O)Nc2ccc3c(c2)C(=O)N([C@@H](C)CO)C[C@H](C)[C@H](CN(C)C)OCCCC[C@H](C)O3)cc1 | 1 | · | · | 0 | · | ·
C[C@H]1CCCCO[C@@H](CN(C)C(=O)Nc2ccc(C(F)(F)F)cc2)[C@@H](C)CN([C@@H](C)CO)C(=O)c2cc(NC(=O)c3ccncc3)ccc2O1 | -1 | · | · | 0 | · | ·
CCCc1c(C)c2c(C)[nH]nc2oc1=O | 0 | 0 | -2 | · | 41* | -1
Cc1cccc(NC(=O)CN2C(=O)S/C(=C\c3cccn3-c3cccc(C(=O)O)c3)C2=O)c1 | 0 | 62* | -25 | 0 | -5 | 0
COC(=O)Nc1nn(-c2ccc(OC)cc2)c(=O)c(C#N)c1C | · | 0 | 2 | 2 | 40* | -1
C[C@@H]1CN([C@@H](C)CO)S(=O)(=O)c2ccc(-c3cccc(C#N)c3)cc2O[C@H]1CN(C)C(=O)Nc1cc(F)ccc1F | -3 | · | · | 1 | · | ·
